Screening data: PubChem, National Center for Advancing Translational Sciences (NCATS)
IMPase inh: IMPase inhibition in cells. 120,000 tested, under 10 active. CHO-M1 cells, IP1 accumulation, HTRF TR-FRET ratio. inhibition (IP1 accumulation), % at 46.1 µM. P97697; active means well fitted curve in the direction sought with a large enough effect in the signal ratio, not every such curve was filed as active; inconclusive means small, poorly fitted or top-dose-only effect, or a change in a side signal; inactive means no such curve, though single readings can be large or run the other way; the % refers to the signal ratio;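 further: cells stimulated with carbachol in lithium chloride buffer; plate controls were DMSO basal wells for no effect and reference inhibitor wells for full effect; higher means more IMPase inhibition seen as more IP1 and lower FRET ratio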
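Elevated IP1 in lysates lowers TR-FRET signal (665/620 ratio and 620 channel reported). Cells were CHO-M1, given carbachol (50 uM as added) plus 50mM LiCl, pH 7.4, 30 min, 37C; compounds titrated up to 46 uM; AC50 by Hill equation.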
HTT aggregate: mutant huntingtin aggregation inhibition; AID 1688; PC12 HttQ103-GFP aggregates, Acumen cytometry, 40 h; Potency, µM (titrated, usually from 46.1 µM), for the others: top-dose activity change, negative = inhibition, hits mostly inhibitors; 1.1% of 220,000 active; further: potency means the concentration at half of the fitted maximal effect; on the % scale 0 is the no-effect control and ±100 the full control effect; nearly all actives have a fitted effect of over 60% in size
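PC12 cells with ecdysone-inducible HTT exon1 Q103-GFP, induced by 100 nM tebufenozide, given compounds in a concentration series. GFP aggregates (1–25 um, 6 SD above background) counted in lysates by laser-scanning cytometry, 488 nm excitation.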
HTT ATP protect: protects HTT-Q103 PC12 cells, measured by ATP; PC12 HTT-Q103 induced, cytoprotection, ATP luminescence, 40 h; Potency, µM (series often up to 56.4 µM), inactives show cytoprotection (ATP increase), actives largely listed as activators; 0.14% of 230,000 active; AID 1471; further: potency means the concentration at half of the fitted maximal effect; % of control where 0% means no effect; nearly all actives have a fitted effect of over 45% in size
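Rat PC12, Q103 Htt exon1-GFP fusion, ecdysone promoter; tebufenozide inducer 100 nM final; compound titration; qHTS, 1500 cells/well; ATPlite luminescent read.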
HPGD block: inhibitors of human 15-hydroxyprostaglandin dehydrogenase (HPGD). 4.3% of 150,000 active. P15428. purified HPGD, NADH fluorescence kinetic, PGE2 substrate. Potency, µM, inactives show at the top dose activity change, negative = inhibition, most hits filed as inhibitors; active means well fitted inhibition curve with a large enough effect, not every such curve was filed as active; inconclusive means small, poorly fitted or top-dose-only effect, or another doubt; inactive means no such curve, though single readings can be large or run the other way; further: potency means the concentration at half of the fitted maximal effect; on the % scale 0 is the no-effect control and ±100 the full control effect
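NADH formation kinetics: reaction with 30 uM PGE2 and 1 mM NAD+ (final), 20 nM enzyme, Tris-HCl pH 8 with Tween 20, after 15 min compound preincubation at room temperature. Fluorescence change, last versus first of five reads.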
ALDH1A1 block: ALDH1A1 (human) enzyme inhibition | P00352 | Purified ALDH1A1, NADH fluorescence, propionaldehyde substrate | Potency, µM (doses to about 75.3 µM), for inactives: top-dose activity, negative = inhibition, actives largely listed as inhibitors | 7.3% of 220,000 active | AID 1030; active means well fitted inhibition curve with a large enough effect, not every such curve was filed as active; inconclusive means small, poorly fitted or top-dose-only effect, or another doubt; inactive means no such curve, though single readings can be large or run the other way;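 further: potency means the concentration at half of the fitted maximal effect; plate controls were no enzyme wells and a reference inhibitor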
Target sequence (P00352 whole entry, looked up): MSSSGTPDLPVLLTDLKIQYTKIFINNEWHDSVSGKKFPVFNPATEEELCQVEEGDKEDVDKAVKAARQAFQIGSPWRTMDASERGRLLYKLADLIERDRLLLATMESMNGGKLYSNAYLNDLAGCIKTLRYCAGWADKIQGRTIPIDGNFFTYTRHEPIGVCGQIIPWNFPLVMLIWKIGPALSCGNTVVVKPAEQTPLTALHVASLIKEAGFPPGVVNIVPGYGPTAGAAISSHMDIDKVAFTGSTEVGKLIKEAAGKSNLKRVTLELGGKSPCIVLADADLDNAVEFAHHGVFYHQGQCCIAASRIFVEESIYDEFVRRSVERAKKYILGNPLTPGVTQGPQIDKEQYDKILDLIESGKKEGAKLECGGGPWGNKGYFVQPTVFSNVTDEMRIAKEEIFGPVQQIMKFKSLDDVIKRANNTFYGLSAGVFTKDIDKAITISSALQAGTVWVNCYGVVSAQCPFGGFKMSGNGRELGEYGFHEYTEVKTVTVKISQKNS
IMPase Li inh: IMPase inhibition in cells with lithium potentiation; CHO-M1 cells, IP1 TR-FRET (IP-One), carbachol + lithium; Potency, µM (top dose mostly 59.4 µM), inactives show top-dose activity, negative = IMPase inhibition, most hits filed as inhibitors; 0.35% of 210,000 active;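 further: IP1 builds up when IMPase is blocked and the TR-FRET signal falls; potency means the concentration at half of the fitted maximal effect; plate controls were basal vehicle for no effect and high inhibitor control for full effect; nearly all actives have a fitted effect of over 50% in size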
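IP1 accumulation measured by competitive TR-FRET in lysed CHO-M1 cells after 30 min compound exposure at 37C, with a small lithium addition to potentiate weak responses. Hill-equation AC50 from ratio and donor-channel data.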
Starred values were filed as active, the others as inactive; ? = inconclusive; . = no result shown; [ ] = another dose, or the depositor's remark. Hits are enriched below; roughly 9.4% of the tested compounds scored in any of these assays. Unless noted, the call rests on the fitted dose curve; in most records, active means well fitted curve in the direction sought with a large enough effect; inconclusive means small, poorly fitted or top-dose-only effect, or another doubt; inactive means no such curve, though single readings can be large; an effect the other way counts as inactive or inconclusive.

SMILES	IMPase inh	HTT aggregate	HTT ATP protect	HPGD block	ALDH1A1 block	IMPase Li inh
O=C(CSc1nnc(-c2cccnc2)o1)OC1CCCCC1	1	3%	-11%[10 µM]	-14%	10µM*	21%[38.3 µM]
NS(=O)(=O)c1ccc(NC(=S)NC2CCCC2)cc1	.	3%	.	14µM*	?	-2%
Cc1cccc(-n2nnnc2SCC(=O)NCC2CCCO2)c1 (centres undefined)	.	-19%[9.22 µM]	-3%[10 µM]	.	.	.
CC1(C)Cc2c(C#N)c(N3CCN(C(=O)c4ccccc4)CC3)nc(Cc3ccccc3)c2CO1	17	22µM*	-23%	?	?	32%[38.3 µM]
O=C(CSc1nnc(-c2ccc3c(c2)OCCO3)o1)N1CCCC1	6	-10%	-39%	-25%	25µM*	-14%[38.3 µM]
Cc1ccnc(N2C(=O)c3cccc4c([N+](=O)[O-])ccc(c34)C2=O)c1	37	18µM*	-2%[10 µM]	-22%	-8%	28%
CCN(CC)c1ccc(NC(=O)C2CC3CCC2C3)cc1 (centres undefined)	7	-1%[9.22 µM]	-10%	18µM*	13µM*	46%[38.3 µM]
N#Cc1cc([N+](=O)[O-])ccc1NC(=O)COC(=O)CC1CCCC1	.	-17%[9.22 µM]	-4%[10 µM]	.	.	.
O=C1CSC(=S)N1/N=C/c1cccnc1	.	0.89µM*	.	.	.	.
CCOC(=O)c1cc(NC(=O)c2ccccc2)c(=O)oc1C(F)(F)F	.	2%	16%[10 µM]	.	-3%	10%
COCCNC(=O)CSc1nc2ccccc2c(=O)n1CCC(=O)NCCc1ccc(OC)c(OC)c1	.	-3%	-38%	.	14µM*	-2%
CN(C)C(=O)c1ccc(-c2nc(NCc3cccs3)c3ccccc3n2)cc1	.	.	-18%	16µM*	1%	7%
O=C(Nc1cccc(O)c1)c1cccc(S(=O)(=O)N2CCCC2)c1	5	-17%	2.8µM*	-7%	-11%	18%[38.3 µM]
CCOC(=O)C(CC)Sc1ncnc2sc3c(c12)CCCC3 (centres undefined)	2	.	.	.	.	.
CCOC(=O)N1CCN(C(=O)CN(c2cccc(C)c2)S(=O)(=O)c2ccccc2)CC1	-2	-1%	9%	1%	-5%	7%[38.3 µM]
CCn1c(CNC(=O)Cc2ccc(OC)cc2)nnc1SCC(=O)c1ccccc1	.	?	8%[10 µM]	.	2.8µM*	7%
COc1cccc(Cn2c(OCC3CCCO3)nc3c2c(=O)n(C)c(=O)n3C)c1 (centres undefined)	.	-4%	4%[10 µM]	-11%	7.1µM*	-2%
C=C(C(=O)c1ccccc1)C(C)CC(=O)c1ccccc1 (centres undefined)	6	18%	10%[1.9 µM]	28µM*	?	19%
O=C(O)C1CCC[C@@H]2[C@@H]3CC(CN12)[C@@H]1CCCCN1C3 (some centres undefined)	.	.	23%	-3%	3%	4%
CC1=C(C(=O)OCc2ccc3c(c2)OCO3)C(c2ccccc2)NC(=O)N1 (centres undefined)	14	2.8µM*	16%	-15%	?	-4%[38.3 µM]
Oc1ccccc1Nc1nc(-c2ccccc2)c2cc(Cl)ccc2n1	6	.	.	.	.	.
C/C(=N\NC(=O)COc1ccccc1-c1ccccc1)c1ccc(O)cc1O	.	-3%[9.22 µM]	7%[10 µM]	.	.	.
O=C(NCC1CCCO1)C(=O)c1c[nH]c2ccccc12 (centres undefined)	.	-4%	-11%	.	3%	2%
CCOc1ccc(NC(=O)CC2Nc3cccc4cccc(c34)NC2=O)cc1 (centres undefined)	-6	.	.	.	.	.
CCN(C(=O)c1ccc(C(C)(C)C)cc1)c1nnc(Cn2nnc3ccccc32)s1	?	6.3µM*	16%[10 µM]	-20%	-4%	12%[38.3 µM]
O=C(O)C[n+]1ccccc1	.	.	-15%[10 µM]	-15%	8%[13.5 µM]	-9%
O=C(CSCc1ccc(Cl)cc1)NN=C1CCCC1	.	6%	.	-3%	?	0%
O=P(O)(O)C(O)(Cc1cccnc1)P(=O)(O)O	.	6%	-44%	.	.	.
